Source: PubChem
GRK2 inh = blocks RNA aptamer binding to human GRK2; actives 0.59% (n = 330,000); inhibition of aptamer binding, % at 10 µM; bead flow cytometry, FAM-aptamer displacement from GRK2; P25098;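 active means inhibition of aptamer binding above 40%, roughly 3 SD of noise, on plates passing a quality check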;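 further: median bead fluorescence of bound FAM aptamer so fluorescent compounds give negative values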
Neddylation inh = inhibitors of human cullin neddylation; AID 651699; TR-FRET cullin neddylation, biochemical; inhibition, % at 25 µM; actives 0.58% (n = 360,000); in the data active means inhibition above about 36%
Target sequence (P61081 whole entry, looked up): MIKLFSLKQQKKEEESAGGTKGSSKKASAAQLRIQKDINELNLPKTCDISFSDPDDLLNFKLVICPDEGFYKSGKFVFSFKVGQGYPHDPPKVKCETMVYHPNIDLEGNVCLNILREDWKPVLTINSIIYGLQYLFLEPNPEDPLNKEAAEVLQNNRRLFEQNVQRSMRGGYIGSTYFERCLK
Target sequence (Q13564 whole entry, looked up): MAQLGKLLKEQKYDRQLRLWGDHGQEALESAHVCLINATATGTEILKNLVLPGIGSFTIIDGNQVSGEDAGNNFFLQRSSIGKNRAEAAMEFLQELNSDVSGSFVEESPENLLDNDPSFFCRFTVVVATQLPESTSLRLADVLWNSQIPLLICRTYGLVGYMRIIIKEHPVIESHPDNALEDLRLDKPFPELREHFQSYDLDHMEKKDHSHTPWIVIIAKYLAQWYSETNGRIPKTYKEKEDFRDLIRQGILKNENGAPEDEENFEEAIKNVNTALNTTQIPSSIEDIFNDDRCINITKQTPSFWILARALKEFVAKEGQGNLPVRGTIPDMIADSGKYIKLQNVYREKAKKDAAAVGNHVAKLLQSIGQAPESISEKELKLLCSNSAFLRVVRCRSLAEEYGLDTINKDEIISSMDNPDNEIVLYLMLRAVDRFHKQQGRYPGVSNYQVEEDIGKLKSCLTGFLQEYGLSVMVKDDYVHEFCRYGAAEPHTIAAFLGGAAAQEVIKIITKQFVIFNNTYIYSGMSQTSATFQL
HDAC3 inh = blocks human histone deacetylase 3. actives 0.15% (n = 320,000). O15379. recombinant HDAC3, fluorogenic peptide/trypsin coupled, fluorescence. AID 2718. inhibition, % at 8.3 µM; in the data active means inhibition above about 26%, passing the limit was not always enough
H9c2 protect = myocardial damage modulation in H9c2 cells; H9c2 cardiomyocytes, H2O2 injury protection, ATPLite, 2 h; protection from H2O2 cell death, % at 20 µM; actives 0.63% (n = 360,000); AID 588492;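 active means compounds giving at least 50% protection of heart cells from peroxide-induced death in the single-dose screen, raw or plate-pattern-corrected value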;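 further: 0% = DMSO wells with peroxide and 100% = DMSO wells without peroxide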
GRK2 inh confirm = confirmation of human GRK2 inhibitors displacing RNA aptamer | shares compounds with GRK2 inh | bead-bound GRK2, FAM-aptamer displacement, flow cytometry | aptamer displacement, % at 10 µM | actives 4% (n = 2,000) | AID 504451;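 active means aptamer displacement above 40%, near three times the noise of non-fluorescent compounds, on plates passing quality checks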;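 further: negative values mostly reflect intrinsic compound fluorescence rather than true enhancement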
Aptamer quench 1 = fluorescent aptamer quenching in GRK2 counter-screen dose response | Fluorescent RNA aptamer beads, flow cytometry; hits give high values | fluorescence change (kMESF span), kMESF (concentration not given with the values) | shares compounds with GRK2 inh | AID 504521 | 110 tested, under 10 active;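 active means compounds whose bead fluorescence drops by more than 37 kMESF across the dose range, marking them as dye quenchers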
FAM quench CP1 = counter-screen for GRK2 aptamer inhibitors: fluorescent aptamer quenchers; Carboxyfluorescein RNA aptamer on beads, flow cytometry quenching; hits give low values; fluorescence response (% of DMSO), % at 10 µM; AID 504580; 2,000 tested, under 10 active; shares compounds with GRK2 inh;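 active means compounds that quench the bead-bound fluorescent RNA probe, cutting fluorescence to under half of the solvent control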;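 further: counterscreen run without GRK2 so only probe quenching by compound is measured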
GRK2 confirm 2 = human GRK2 inhibition confirmation, cherry pick 2. shares compounds with GRK2 inh. bead-bound GRK2, FAM-aptamer displacement, flow cytometry. inhibition of aptamer binding, % at 10 µM. 360 tested, under 10 active. AID 504782;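 active means inhibition of aptamer binding above 40%, about triple the noise seen with nonglowing compounds, on plates passing quality control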;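 further: negative values mostly come from compounds that fluoresce themselves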
FAM quench SP = quenches fluorescent RNA aptamer, GRK2 hit artifact. 360 tested, under 10 active. AID 588494. fluorescence response vs DMSO, % at 10 µM. carboxyfluorescein RNA aptamer beads, flow cytometry quenching; hits give low values. shares compounds with GRK2 inh;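 active means response vs DMSO under 50%, meaning signal dropped by over half, treated as fluorescence quencher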;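 further: labelled aptamer on streptavidin beads without GRK2 as a quench counter-screen; 100% = bead fluorescence of DMSO wells and lower means quenching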
An asterisk follows results filed as active; . = no result shown. Hits are enriched below; roughly 1.8% of the tested compounds scored in any of these assays.

SMILES	GRK2 inh	Neddylation inh	HDAC3 inh	H9c2 protect	GRK2 inh confirm	FAM quench CP1	others
Cc1cc(C)nc(SCC(=O)NN=C2CCCC2)n1	3	2	4	8	.	.
CC(=O)c1cc2c(cc1NC(=O)C1CC=CCC1C(=O)O)OCO2 (stereo not drawn)	4	13	1	1	.	.
CCOC(=O)c1c(NC(=O)C2CCCCC2)sc2c1CCN(C(C)C)C2	0	3	0	7	.	.
CC(C)C(C(=O)O)N1C(=O)/C(=C/C=C/c2ccco2)SC1=S (stereo not drawn)	95*	10	8	0	55*	96	Aptamer quench 1=5.8
O=C(NCc1ccccc1)C1CCCN(S(=O)(=O)c2ccc(-n3cnnn3)cc2)C1 (stereo not drawn)	2	-2	-1	2	.	.
CC1CCCCC12NC(=O)N(CC(=O)N(C)Cc1nc3ccccc3c(=O)[nH]1)C2=O (stereo not drawn)	0	10	5	34	.	.
O=C1ON=C(c2ccc([N+](=O)[O-])cc2)/C1=C/c1ccccc1O	2	-24	0	10	.	.
COC(=O)C1=C(CS(=O)(=O)c2ccccc2)NC(=O)NC1c1ccc(OC)c(OC)c1 (stereo not drawn)	0	0	-2	6	.	.
COc1ccc(Nc2nc(C(=O)N3CCc4ccccc4C3)cs2)cc1	2	-3	4	1	.	.
CSc1ccc(CN2CCN(S(=O)(=O)Cc3ccccc3)CC2)cc1	55*	3	-1	-4	.	.	GRK2 confirm 2=-29;FAM quench SP=103
CCN(CC)S(=O)(=O)c1ccc(N2CCOCC2)c(NC(=O)COc2ccccc2C)c1	74*	9	1	3	-1	100
COc1cccc(CN2CCNC(=O)C2CC(=O)N(C)C2CCCCC2)c1OC (stereo not drawn)	1	8	0	5	.	.
O=C(Nc1cccnc1)c1ccccc1Cl	81*	1	-11	-3	-2	97
O=C(Nc1nccs1)c1ccc(COc2ccccc2Cl)o1	1	11	-3	-1	.	.
CCCC(=O)Nc1nnc(SCC)s1	100*	-6	4	20	.	.	GRK2 confirm 2=-16;FAM quench SP=102
CN(Cc1nc2ccccc2[nH]1)C(=O)C1CCC(=O)N(CCc2cccc(F)c2)C1 (stereo not drawn)	3	7	.	2	0	103
O=C(CSc1nccc(=O)[nH]1)N1N=C2/C(=C/c3ccco3)CCCC2C1c1ccco1 (stereo not drawn)	42*	9	0	-7	1	98
Cn1c(=S)n(CCC(=O)O)c2ccccc21	15	1	3	2	-1	98
COc1ccc(S(=O)(=O)CCC(=O)NCCc2cccc(C)c2)cc1	0	3	4	2	.	.
CCOc1ccc(N2CC(C(=O)Nc3cccc(S(=O)(=O)NC4=NCCC4)c3)CC2=O)cc1 (stereo not drawn)	1	-4	-9	1	.	.
C=CCC(CC(O)COCCC)C(=O)NNC(=S)Nc1ccccc1 (stereo not drawn)	46*	16	2	-7	-5	92
CCCCCC(=O)Nc1cccc(C2=NOC3(C2)C[C@@H](C(N)=O)N(C(=O)c2cc([N+](=O)[O-])cc([N+](=O)[O-])c2)C3)c1 (stereo partly drawn)	6	-38	9	-3	.	.
COc1ccc(CNC(=O)c2cc(C3CC3)nc3c2cnn3C(C)C)cc1OC	0	13	2	0	.	.
CCn1c(=O)c(C(=O)Nc2ccccc2)c(O)c2ccccc21	0	12	4	6	.	.
Cc1ccc(N2NC(=O)/C(=C/c3ccc(-c4ccc(Cl)c(C(=O)O)c4)o3)C2=O)cc1	0	18	4	-1	.	.
SMILES	GRK2 inh	Neddylation inh	HDAC3 inh	H9c2 protect	GRK2 inh confirm	FAM quench CP1	others
O=C(NCC(c1ccc(F)cc1)N1CCOCC1)c1ccccc1F (stereo not drawn)	1	5	4	3	.	.
Cc1ccc(C)c(NC(=O)CCN2C(=O)C3CC=CCC3C2=O)c1 (stereo not drawn)	68*	2	1	7	1	97
COc1cc2c(cc1OC)-c1cc(Nc3ccc(F)cc3)nc(=O)n1CC2	0	15	-2	8	.	.
COc1ccc(Cl)cc1N1C(=O)[C@@H]2C(c3cccc(OC)c3OC)=NO[C@@H]2C1=O	6	14	0	4	.	.	GRK2 confirm 2=8;FAM quench SP=102
CCCNC(=O)c1onc(CSc2ccc(F)cc2)c1C(=O)NCCOC	1	-19	-3	0	.	.
COCCn1ccc(O)c(Cc2ccc(Cl)cc2)c1=O	1	2	-4	5	.	.
O=C(COc1ccc(/C=N/NC(=O)c2ccncc2)cc1)Nc1ccccc1	95*	30	5	5	-3	100
O=C(Nc1ccncc1)C1CCN(S(=O)(=O)c2ccc(Cl)cc2)CC1	0	1	1	-8	.	.
CCN=C1S/C(=C\c2sccc2C)C(=O)N1CC	35	-4	17	-9	.	.
CCCCCC(=O)N/N=C(\C)c1ccc(N2CCCCC2)cc1	2	12	12	-1	.	.
O=C(C[C@H]1C(=O)N(c2ccccc2)C[C@@H]1Cc1ccccc1)Nc1ccccc1	.	-5	.	7	.	.
CCCCCC/C=C/c1ccc([C@H]2[C@H]3C=CC[C@@H](C)[C@@H]3C(=O)N2Cc2ccccc2)c(F)c1	1	-4	-1	-16	3	94
Cc1ccc(S(=O)(=O)Oc2cccc(N3C(=O)C4CC=CCC4C3=O)c2)cc1 (stereo not drawn)	71*	-2	-9	-6	1	100
COc1ccccc1NC(=O)NNC(=O)c1ccc2ccccc2c1	0	-8	4	0	.	.
CCOc1ccc(NC(=O)C2CCCN2S(=O)(=O)c2ccc3c(c2)C(C)(C)C(=O)N3C)cc1 (stereo not drawn)	48*	1	7	-7	2	96
O=C(NCC(F)(F)F)c1ccc(S(=O)(=O)Nc2ccccc2N2CCCC2)cc1	89*	4	-1	-1	21	117
O=C1c2ccccc2NC(c2ccc(-c3ccccc3F)o2)N1O (stereo not drawn)	4	22	-7	47	.	.
CCc1ccc(NS(=O)(=O)c2ccc3c(c2)CCN3C(=O)CCC(=O)O)cc1	52*	4	2	0	.	.	GRK2 confirm 2=6;FAM quench SP=102
NC(=O)c1cccnc1Nc1ccccc1Cl	9	-2	-2	2	.	.
